Compounds with a hit are over-represented: about 27% of the library has one in this group of screens.
CYP2C9 inh: blocks human cytochrome P450 2C9; CYP2C9 Supersomes, luciferin-H conversion, luminescence; inhibition, % at 5 µM; hit rate 20% among 96,000; AID 777;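 active = blocking of liver enzyme CYP2C9 beyond about 50% at 5 µM, limit read from the data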
CYP2C19 act: activators of human cytochrome P450 2C19 | activation factor at 5 µM | 96,000 tested, under 10 active | recombinant CYP2C19, luciferin-H EGE luminescence; stronger effect = higher value; 0 = fully inhibited enzyme, 1 = untreated enzyme;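 active = activation factor of at least 2 at 5 µM in the primary screen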
CYP2C9 act: activators of human CYP2C9; recombinant CYP2C9, luciferin-H conversion, luminescence; stronger effect = higher value; factor 1 = untreated enzyme, 0 = blocked; activation factor at 5 µM; hit rate 1.4% among 96,000; AID 1024;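 active = activation factor of 2 or more for CYP2C9 at a 5 µM dose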
EphB4 antag: antagonists of human EphB4-ephrin-B2 interaction; EphB4 LBD / TNYL-RAW-Alexa532 peptide, fluorescence polarization; inhibition, % at 7 µM; hit rate 0.15% among 97,000;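 active = inhibition above the screen-wide mean inhibition plus 3 SD, cut at about 15% in these data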
Target sequence (P54760 whole entry, looked up, the tested form may be a part): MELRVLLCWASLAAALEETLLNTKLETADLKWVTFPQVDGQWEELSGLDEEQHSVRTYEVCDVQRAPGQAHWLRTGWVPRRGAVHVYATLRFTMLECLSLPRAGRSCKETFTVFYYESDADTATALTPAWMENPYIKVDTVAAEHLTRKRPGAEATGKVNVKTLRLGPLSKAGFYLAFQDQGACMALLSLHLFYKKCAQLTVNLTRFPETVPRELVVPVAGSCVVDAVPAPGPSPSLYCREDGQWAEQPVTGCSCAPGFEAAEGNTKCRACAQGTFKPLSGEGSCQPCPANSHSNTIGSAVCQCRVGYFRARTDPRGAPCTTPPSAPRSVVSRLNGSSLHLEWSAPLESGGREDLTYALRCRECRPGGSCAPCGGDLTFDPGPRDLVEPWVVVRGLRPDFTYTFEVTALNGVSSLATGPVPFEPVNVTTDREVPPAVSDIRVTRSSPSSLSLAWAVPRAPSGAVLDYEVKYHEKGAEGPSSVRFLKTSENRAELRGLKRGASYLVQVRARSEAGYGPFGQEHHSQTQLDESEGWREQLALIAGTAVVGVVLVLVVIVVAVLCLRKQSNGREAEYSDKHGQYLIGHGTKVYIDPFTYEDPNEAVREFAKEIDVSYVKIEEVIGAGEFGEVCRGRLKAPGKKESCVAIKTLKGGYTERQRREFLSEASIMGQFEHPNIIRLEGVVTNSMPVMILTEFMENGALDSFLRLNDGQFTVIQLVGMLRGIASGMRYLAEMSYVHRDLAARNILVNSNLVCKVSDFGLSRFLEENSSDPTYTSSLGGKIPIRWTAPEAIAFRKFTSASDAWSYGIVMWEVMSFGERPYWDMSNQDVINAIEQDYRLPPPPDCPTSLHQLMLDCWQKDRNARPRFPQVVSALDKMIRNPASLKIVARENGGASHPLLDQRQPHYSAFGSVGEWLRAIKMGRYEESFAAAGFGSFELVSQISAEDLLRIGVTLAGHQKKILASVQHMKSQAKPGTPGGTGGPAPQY
CYP2C19 inhib: human CYP2C19 inhibition | CYP2C19 Supersomes, luciferin-H EGE luminescence, 30 min | inhibition, % at 5 µM | hit rate 21% among 96,000 | AID 778;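 active = CYP2C19 inhibition above a set limit at 5 µM in the primary screen, cut at about 50% in these data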
Hits are given with their value.

Cc1ccc(S(=O)(=O)N(C)c2ccc(OCC(=O)O)cc2)cc1 was read as CYP2C9 inh inactive, CYP2C19 act inactive, CYP2C9 act inactive, EphB4 antag inactive and CYP2C19 inhib inactive.
O=C(CCC(=O)N1CCN(C2CCCC2)CC1)Nc1nnc(C(F)(F)F)s1 was read as CYP2C9 inh inactive, CYP2C19 act inactive, CYP2C9 act inactive, EphB4 antag inactive and CYP2C19 inhib inactive.
COC(=O)c1ccc(N2CCOCC2)c(NC(=O)Nc2cccc(OC)c2)c1 was read as CYP2C9 inh 71, CYP2C19 act inactive, CYP2C9 act inactive and CYP2C19 inhib inactive.
Screening CC1CCN(S(=O)(=O)c2cccc(C(=O)O)c2)CC1 returned CYP2C9 inh inactive, CYP2C19 act inactive, CYP2C9 act inactive, EphB4 antag inactive and CYP2C19 inhib inactive.
For C=CCn1c(SCC(=O)NC2CCCCC2)nnc1C1CCCCC1 the results were CYP2C9 inh inactive, CYP2C19 act inactive, CYP2C9 act inactive, EphB4 antag inactive and CYP2C19 inhib inactive.
Screening COc1ccc(C(c2nnnn2C2CCCC2)N2CCN(C3CCCC3)CC2)cc1OC (stereo not given) returned CYP2C9 inh inactive, CYP2C19 act inactive, CYP2C9 act inactive, EphB4 antag inactive and CYP2C19 inhib inactive.
For CCc1ccc(C2=NN(S(C)(=O)=O)C(c3cccs3)C2)cc1 (stereo not given) the results were CYP2C9 inh inactive, CYP2C19 act inactive, CYP2C9 act inactive, EphB4 antag inactive and CYP2C19 inhib 56.
For O=C(CSc1nc2c(c(=O)n1-c1ccc(Cl)cc1)SCC2)Nc1nccs1 the results were CYP2C9 inh inactive, CYP2C19 act inactive, CYP2C9 act inactive and CYP2C19 inhib inactive.
Screening O=C(CN1CCN(c2ncccn2)CC1)N(Cc1ccccc1)c1ccc(F)cc1 returned CYP2C9 inh 50, CYP2C19 act inactive, CYP2C9 act inactive, EphB4 antag inactive and CYP2C19 inhib 61.
CC(=O)N1c2ccccc2NC2=C(C(=O)CCC2)C1c1ccc(F)cc1 (stereo not given) was read as CYP2C9 inh inactive, CYP2C19 act inactive, CYP2C9 act inactive, EphB4 antag inactive and CYP2C19 inhib inactive.
CCCCSC1(SCCCC)N=C(N)C2(C#N)C(c3ccccc3)NC(C)=C(C)C12C#N (stereo not given) was read as CYP2C9 inh inactive, CYP2C19 act inactive, CYP2C9 act inactive, EphB4 antag inactive and CYP2C19 inhib 57.1.
Screening COC(=O)NCC(C)OC(=O)Nc1cccc(Cl)c1 (stereo not given) returned CYP2C9 inh inactive, CYP2C19 act inactive, CYP2C9 act inactive, EphB4 antag inactive and CYP2C19 inhib 59.
`CC1(C)Cc2noc(N)c2C(C)(C)N1OC(=O)c1ccccc1` gave CYP2C9 inh 57, CYP2C19 act inactive, CYP2C9 act inactive, EphB4 antag inactive and CYP2C19 inhib 100.
Screening N=C1C(c2nc3ccccc3[nH]2)=C(O)CN1c1ccc(CC(=O)O)cc1 returned CYP2C9 inh inactive, CYP2C19 act inactive, CYP2C9 act inactive, EphB4 antag inactive and CYP2C19 inhib inactive.
`CCOC(=O)/C(C#N)=C\c1cc(C)n(-c2ccccc2)c1C` gave CYP2C9 inh inactive, CYP2C19 act inactive, CYP2C9 act inactive, EphB4 antag inactive and CYP2C19 inhib inactive.
`COc1ccc(C2CC(c3cccs3)=NN2S(=O)(=O)c2ccc(C)cc2)cc1` (stereo not given) gave EphB4 antag inactive.
For CC1CCc2nn(CC(=O)NC3CCCC3)cc2C1 (stereo not given) the results were CYP2C9 inh inactive, CYP2C19 act inactive, CYP2C9 act inactive, EphB4 antag inactive and CYP2C19 inhib 59.0.
Screening CC(C)(C)c1nn(-c2ccccc2)c2[nH]c(=O)c(CNCc3ccco3)cc12 returned CYP2C9 inh 62.1, CYP2C19 act inactive, CYP2C9 act inactive, EphB4 antag inactive and CYP2C19 inhib inactive.
O=C(NC1CC2CCCC(C1)N2C1CC1)NC12CC3CC(CC(C3)C1)C2 (stereo not given) was read as CYP2C9 inh inactive, CYP2C19 act inactive, CYP2C9 act inactive, EphB4 antag inactive and CYP2C19 inhib inactive.
For Cn1cnnc1SCC(=O)Nc1c(F)cc(F)cc1Br the results were CYP2C9 inh inactive, CYP2C19 act inactive, CYP2C9 act inactive, EphB4 antag inactive and CYP2C19 inhib inactive.
Screening O=C(CCc1ccccc1)Nc1nc2ccc(S(=O)(=O)N3CCOCC3)cc2s1 returned CYP2C9 inh inactive, CYP2C19 act inactive, CYP2C9 act inactive, EphB4 antag inactive and CYP2C19 inhib inactive.
Screening COc1ccc(NC(=O)c2ccccc2NC(=O)c2ccco2)c(OC)c1 returned CYP2C9 inh 59.2, CYP2C19 act inactive, CYP2C9 act inactive, EphB4 antag inactive and CYP2C19 inhib inactive.
Cc1sc(NC(=O)c2ccco2)c(C(c2ccncc2)N2CCOCC2)c1C (stereo not given) was read as CYP2C9 inh 81, CYP2C19 act inactive, CYP2C9 act inactive, EphB4 antag inactive and CYP2C19 inhib 67.

Source: PubChem
